The source made the active and inactive calls. The rule behind the calls is not given here.
Assay: inhibition of 3D7 malaria parasite growth – strain 3D7 (AID 2306);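 note: 0% = DMSO wells and 100% = chloroquine plus artemisinin control wells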
Conditions: P. falciparum 3D7 erythrocytic growth, LDH absorbance, 72 h; at 2 µM; active compounds read high

Growth inhibition, active:
O=C(Nc1ccc(-c2nc3ccccc3[nH]2)cc1)c1ccc(-c2cccc([N+](=O)[O-])c2)o1 101%
Cc1cc(Nc2ccc(C(C)(C)C)cc2)c2[nH]ncc2n1 83%
O=S(=O)(NCCN1CCCC1)c1ccc(-c2ccc(CNCc3ccsc3)cc2)cc1 95%
CCCCN(CCCC)Cc1cc2ccccc2cc1O 100%
Cc1cccc2[nH]c(-c3ccc(-c4cccc(NC(=O)C(C)CN5CCN(C)CC5)c4)cc3)nc12 (stereo not given) 98%
COc1ccc2nccc(NN=Cc3ccc(F)cc3)c2c1 98%
CN1C(C)(C)CC(NC(=O)c2ccc(-c3nc4cc(Cl)c(Cl)cc4[nH]3)cc2)CC1(C)C 98%
COc1ccc(CNCCCCCNCc2ccc(Cl)c(Cl)c2)cc1Cl 98%
COc1c(C2CCN(CCCCNC(=O)c3cc(-c4ccc(Cl)cc4)sc3C)CC2)ccc2c1CCCC2 101%
COc1cc2c(c(OC)c1[N+](=O)[O-])C=CC1(O2)N(C)c2ccc([N+](=O)[O-])cc2C1(C)C (stereo not given) 92%
COc1ccc2nc(C)cc(NN=Cc3ccccc3F)c2c1 100%
Cc1noc(C)c1-c1ccc2c(Nc3ccc([N+](=O)[O-])cc3)c(C(N)=O)cnc2c1 100%
CCOC(=O)c1ccc(NC(=O)Nc2cccc(-c3ccc(-c4nc5c(C)cccc5[nH]4)s3)c2)cc1 100%
Cc1ccc(NS(=O)(=O)c2cccs2)cc1-c1cccc(C(=O)Nc2ccc(F)cc2)c1 99%
Clc1ccc(Nc2nc(NCc3ccccc3)nc(N/N=C/c3ccccn3)n2)cc1 99%
O=C1CCCN1CCCNCc1ccc(-c2ccc(-c3nc4ccc(F)cc4[nH]3)cc2)cc1 100%
O=C(Nc1cccc(CN2CCCN(Cc3ccccc3)CC2)c1)c1ccc(-c2ccccc2)cc1 85%
O=[N+]([O-])c1cccc(CNCC2CCN(CCc3ccccc3)CC2)c1 98%
O=C(NC1CC1)c1ccc(N2CCC(Cc3ccccc3)CC2)c([N+](=O)[O-])c1 96%
O=C(CCNc1ccnc(NCC2CCCCC2)n1)Nc1ccccc1 95%
c1ccc(CNCc2cccc(-c3cccc(-c4nc5ccccc5[nH]4)c3)c2)cc1 102%
C[C@]12CC3CC(Nc4nc(N5CCOCC5)nc5ccccc45)(C1)C[C@@](C)(C3)C2 95%
COc1cc2nc(N(C)Cc3cccc(I)c3)nc(N)c2cc1OC 101%
c1ccc2c(c1)ncn2-c1ccnc(Nc2ccncc2)n1 89%
FC(F)(F)c1ccc(CNC2CCN(CC3CCCCC3)CC2)cc1 87%
Cc1cc(NCC(c2ccccc2)c2ccccc2)nc(NCc2ccc(C(F)(F)F)cc2)n1 102%
COc1ccc(NC(=O)C2c3ccccc3C(=O)N(C3CCCC3)C2c2cccs2)cc1 (stereo not given) 93%
COc1cc(C(=O)N2CCN(C(C)C)CC2)ccc1CN(C)CCCCN1CCN(c2cccc(Cl)c2Cl)CC1 101%
CC1(C)N=C(N)N=C(N)N1OCc1cccc(Cl)c1Cl 92%
O=C(NC1CC1)c1ccc(N2CCCCN2CCc2ccccc2)c(C(F)(F)F)c1 98%
O=C(NCCCCN1CCC(c2ccc3ccccc3c2O)CC1)c1ccc(NC(=O)c2ccc(Cl)cc2)cc1 101%
CN(C)CCOc1ccc2c(c1)OC(C)(C)C=C2c1cccc2ccccc12 95%
Oc1cccc2c1CC(NCc1ccccc1)CC2 (stereo not given) 90%
C=CCc1cccc(C)c1OCCCON1C(N)=NC(N)=NC1(C)C 94%
COc1cccc2c(NCc3ccccc3)nc(NCCCN3CCCCC3C)nc12 (stereo not given) 90%
O=C(Nc1cccc(-c2csc(-c3nc4ccccc4[nH]3)c2)c1)c1ccncc1 101%
CCCc1cc(Cc2cnc(N)nc2N)cc(OCCCCCC(=O)O)c1OC 95%
CCOc1cc(C=NNc2nc3ccccc3[nH]2)ccc1OCc1ccc([N+](=O)[O-])cc1 100%
Cc1nnc(-c2ccc3ccccc3c2)c2cn(-c3cccc([N+](=O)[O-])c3)nc12 91%
CC(C)(C)c1ccc(CN2CCC(CNC(=O)c3cc(-c4ccccc4C(F)(F)F)cs3)C2)cc1 (stereo not given) 92%
